CSC inhib = cancer stem cell viability inhibitors, primary screen, luminescence; inhibition, % at 7.5 µM; AID 2717, 2010; cancer stem cell-like cells viability; 300,000 compounds, 1.1% hits; in the data active = inhibition above about 75%; tested in HMLE shEcad cells
Jurkat NFkB inh = inhibitors of induced NF-kB luciferase reporter, primary screen, TCR NF-kB activation inhibitor project, cell-based, luminescence, uHTS; AID 435003, 2010; inhibition, % at 4 µM; Jurkat, PMA/ionomycin-induced NF-kB luciferase reporter; 330,000 compounds, 0.53% hits; in the data active = inhibition above about 50%
aSyn 5UTR inh = MLPCN primary screen, SNCA 5' untranslated region | alpha-synuclein 5'UTR reporter, inhibitor activity | 300,000 compounds, 0.82% hits | inhibition, % (tested at 7.5 µM); in the data active = inhibition above about 60%;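 also: H4 neuroglioblastoma cells stably carrying SNCA 5'UTR luciferase fusion; 0% = DMSO wells and 100% = positive control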
Gli-Sufu block = Gli-Sufu pathway antagonists, primary screen, luciferase luminescence, Sufu-KO-LIGHT cells, uHTS; inhibition, % at 5 µM; 340,000 compounds, 0.74% hits; Sufu-KO-LIGHT fibroblasts, Gli luciferase reporter luminescence; AID 588413, 2011;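 active = inhibition above about 55%, limit read from the data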;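 also: 0% = DMSO-treated cells and 100% = wells with medium but no cells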
Mdm2-MdmX inh = inhibitors of human Mdm2-MdmX association, primary screen, cell-based, luminescence, split luciferase, SaOS-2, uHTS; Protein Mdm4 (Homo sapiens) + E3 ubiquitin-protein ligase Mdm2 (Homo sapiens), …; SaOS-2 split-luciferase Mdm2/MdmX complementation; inhibition, % at 8 µM; 330,000 compounds, 3% hits; AID 485346, 2010;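 active = inhibition of at least 50% at 8 µM in the primary screen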
Target sequence (O15151 whole entry, looked up): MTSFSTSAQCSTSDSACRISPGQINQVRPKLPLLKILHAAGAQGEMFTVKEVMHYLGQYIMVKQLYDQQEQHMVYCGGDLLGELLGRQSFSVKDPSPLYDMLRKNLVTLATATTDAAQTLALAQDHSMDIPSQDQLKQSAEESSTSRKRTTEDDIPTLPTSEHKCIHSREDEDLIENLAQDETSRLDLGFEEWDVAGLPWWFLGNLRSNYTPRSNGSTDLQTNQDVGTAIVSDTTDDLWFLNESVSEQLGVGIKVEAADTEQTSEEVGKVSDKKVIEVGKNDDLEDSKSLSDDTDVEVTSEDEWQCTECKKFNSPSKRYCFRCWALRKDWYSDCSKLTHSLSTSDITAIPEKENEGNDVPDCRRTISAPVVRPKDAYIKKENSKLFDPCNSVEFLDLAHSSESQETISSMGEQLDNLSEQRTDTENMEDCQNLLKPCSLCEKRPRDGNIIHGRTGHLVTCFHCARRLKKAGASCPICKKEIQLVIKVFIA
Target sequence (Q00987 whole entry, looked up): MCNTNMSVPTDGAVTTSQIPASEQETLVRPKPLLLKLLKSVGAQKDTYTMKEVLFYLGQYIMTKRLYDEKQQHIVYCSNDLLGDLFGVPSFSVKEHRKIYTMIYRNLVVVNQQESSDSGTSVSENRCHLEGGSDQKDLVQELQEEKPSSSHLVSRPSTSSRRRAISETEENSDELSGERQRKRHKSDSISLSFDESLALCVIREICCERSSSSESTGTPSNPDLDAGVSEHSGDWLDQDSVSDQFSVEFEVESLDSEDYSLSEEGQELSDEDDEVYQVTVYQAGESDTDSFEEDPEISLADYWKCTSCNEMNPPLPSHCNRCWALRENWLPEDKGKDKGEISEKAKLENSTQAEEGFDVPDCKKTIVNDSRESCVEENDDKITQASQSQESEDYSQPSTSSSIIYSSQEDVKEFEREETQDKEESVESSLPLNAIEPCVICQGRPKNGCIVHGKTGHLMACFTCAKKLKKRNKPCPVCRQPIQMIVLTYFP
697 NFkB inh = inhibitors of PMA/ionomycin-induced NF-kB reporter, 697 cells, primary screen, B-cell NF-kB inhibitor project, cell-based, luminescence, uHTS; 697 B-cell NF-kB luciferase reporter, 16 h; inhibition, % at 4 µM; AID 435022, 2010; 330,000 compounds, 0.33% hits; in the data active = inhibition above about 35%
Jurkat NFkB conf = PMA/ionomycin-induced NF-kB reporter inhibitors, Jurkat retest, confirmation, T-cell NF-kB inhibitor project, cell-based, luminescence, single concentration; Jurkat NF-kB luciferase, 16 h; shares compounds with Jurkat NFkB inh; inhibition, % at 4 µM; 2,700 compounds, 27% hits;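 active = inhibition reaching about 45% at 4 µM in either replicate, limit read from the data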;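 also: plate controls were PMA/ionomycin stimulated DMSO wells for no effect and unstimulated DMSO wells for full effect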
An asterisk follows results filed as active; / = no result shown. Most compounds without a hit are left out; they make up all but 4.5% or so of the library.

SMILES | CSC inhib | Jurkat NFkB inh | aSyn 5UTR inh | Gli-Sufu block | Mdm2-MdmX inh | 697 NFkB inh | Jurkat NFkB conf
O=C(Nc1nc2ccccc2s1)c1cnccn1 | 19 | -51 | -39 | -71 | -2 | -213 | /
c1ccc(C(c2ccccc2)c2ccn[nH]2)cc1 | 3 | -36 | -41 | -5 | -41 | -9 | /
COc1ccccc1CNC(=O)c1csc(Cc2ccc(Cl)cc2)n1 | -3 | 71* | 25 | / | -2 | 0 | 18
COc1ccc(C(=O)C2CCCN(C(=O)c3cccs3)C2)cc1F (stereo not drawn) | -1 | 1 | 15 | -1 | 20 | -5 | /
C/C(=N\Nc1nc(C(C)(C)C)cs1)c1ccccc1 | 10 | -161 | -160 | -75 | -97 | -225 | -127
O=C(COC(=O)C1=COCCO1)Nc1cc(Cl)c(Cl)cc1Cl | 2 | -21 | / | -15 | -3 | -31 | /
Cc1sc2ncnc(NC3CCN(Cc4ccccc4)CC3)c2c1C | 22 | 53* | -26 | 78* | 18 | -12 | 43
O=C(COC(=O)C1(c2ccccc2F)CCCC1)N1CCNC1=O | / | 2 | / | 19 | 17 | 16 | /
O=C1C=CC(=O)N1c1cccc(-c2ccccc2)c1 | 57 | -3 | 6 | 1 | -3 | 8 | /
O=C(CN1CCOCC1)Nc1cccc(C(=O)Nc2cccc(C(F)(F)F)c2)c1 | -12 | 6 | 8 | 8 | 6 | -2 | /
O=C(NC1=C(Nc2ccc(Cl)cc2)C(=O)c2ccccc2C1=O)c1ccccc1 | 42 | 6 | -31 | 19 | 22 | 14 | /
Cc1nc(Cl)c(C(=O)NCc2ccccc2)c(C)c1Cl | 3 | -7 | -5 | 45 | 18 | -5 | /
COc1ccc(CNC(=O)c2ccc(N3CCC4(CC3)CC(c3ccc(Cl)cc3)=NO4)c(NC(=O)Cc3ccc(F)cc3)c2)cc1 | 0 | -2 | / | 10 | -34 | 4 | /
CC(C)(C)c1ccc(NC(=O)c2ccccc2)c([N+](=O)[O-])c1 | / | -163 | -100 | -100 | -112 | -192 | -97
COc1ccccc1C/C(N)=N/OC(=O)/C=C/c1ccccc1 | -23 | 3 | -17 | -12 | 13 | -4 | /
CC(NC(=O)COC(=O)c1ccc([N+](=O)[O-])o1)c1ccccc1 (stereo not drawn) | / | -1 | / | -7 | 27 | 12 | /
CCOc1ncccc1C(=O)OC(C)C(=O)NC(=O)NC1CCCCC1 (stereo not drawn) | -2 | -2 | -1 | -19 | -1 | 4 | /
CC(C(=O)N1CCCC1)N(c1ccccc1)S(C)(=O)=O (stereo not drawn) | -7 | -1 | 1 | / | 8 | 2 | /
c1ccc(CN2CCC(Nc3ncnc4sccc34)CC2)cc1 | -8 | 58* | -10 | -15 | 9 | -11 | 35
CCc1ccc(Nc2nnc(SCc3cc(=O)n4ccsc4n3)s2)cc1 | -27 | -34 | 11 | -82 | -3 | 3 | /
O=C(NCCc1ccccc1)c1nccc2ccccc12 | -3 | -36 | -111 | -40 | -32 | -57 | /
O=C1C=C(c2ccc3c(c2)OCCO3)C[C@@H](c2ccc(F)cc2)C1 | 35 | -15 | / | -18 | 8 | -8 | /
O=C(Nc1ccc2c(c1)OCCO2)c1ccc2ccccc2n1 | 5 | -165 | / | -105 | -210 | -119 | -111
Cc1cnc(C(=O)Nc2ccc(N3CCN(C(=O)OC(C)(C)C)CC3)cc2)cn1 | -8 | 64* | -89 | 12 | 40 | -70 | 33
Cc1c(NC(=O)c2ccc(C(C)(C)C)cc2)cccc1[N+](=O)[O-] | / | -56 | -133 | -48 | -74 | -9 | /
SMILES | CSC inhib | Jurkat NFkB inh | aSyn 5UTR inh | Gli-Sufu block | Mdm2-MdmX inh | 697 NFkB inh | Jurkat NFkB conf
COc1cc2c(cc1OC)-c1cc(N3CCCc4ccccc43)nc(=O)n1CC2 | 16 | -2 | 29 | 0 | 18 | 19 | /
COc1cccc(C2CC(=O)Nc3cc4c(cc32)CCC4)c1 (stereo not drawn) | 14 | 61* | 84* | 25 | 46 | -56 | 51*
Cc1cc(C)c2sc(NC(=O)C3=COCCO3)nc2c1 | 5 | -170 | -40 | -106 | -150 | -163 | 10
O=C(CN(c1ccc(Br)cc1)S(=O)(=O)c1ccc(Cl)c([N+](=O)[O-])c1)NCC1CCCO1 (stereo not drawn) | / | / | / | 6 | / | / | /
Cc1cc(C(=O)CSc2nnc(N)s2)c(C)n1Cc1cccs1 | 30 | -150 | 69* | -38 | 2 | -150 | -53
N/C(=N\OC(=O)c1ccc(Br)cc1)c1ccccc1 | 1 | -163 | -190 | -71 | -115 | -178 | -103
CCOc1cc(N2CCOCC2)c(OCC)cc1NC(=O)c1cc(S(=O)(=O)N2CCOCC2)ccc1F | 4 | 62* | / | 2 | 43 | -4 | 23
OC(CON=C1c2ccccc2-c2ccccc21)CN1CCNCC1 (stereo not drawn) | 2 | -11 | -49 | 8 | 33 | 10 | /
Nc1nc(-c2ccccc2)cc(N2CCCCC2)n1 | 53 | 55* | 55 | 5 | 40 | -33 | 42
Cc1nnc(NC(=O)c2cccc(S(=O)(=O)N3CCN(C)CC3)c2)s1 | -1 | -2 | 2 | -4 | 7 | 12 | /
O=C(CN1C2=NCCCN2c2ccccc21)c1ccc([N+](=O)[O-])cc1 | -16 | 11 | 17 | 14 | -21 | 1 | /
COc1ccc(CNC(=O)CCCNC(=O)c2ccc(Cl)cc2)cc1OC | 1 | -7 | 12 | 10 | 17 | -3 | /
COc1ccc(NS(=O)(=O)c2cc(NC(=O)c3ccco3)ccc2N2CCCC2)cc1 | -7 | 62* | -9 | 0 | 33 | -112 | 8
Clc1ccccc1CN1CCN(/N=C/C=C/c2ccco2)CC1 | 8 | -7 | -50 | -2 | -6 | -28 | /
CC(=O)Nc1ccc(S(=O)(=O)n2cnc3ccccc32)cc1 | 13 | -16 | 6 | 8 | -6 | 1 | /
Cc1ccc(F)cc1NC(=O)COC(=O)COc1ccc(C#N)cc1 | -11 | 13 | -11 | -20 | -23 | -8 | /
COc1cccc(SCc2noc(C(=O)NCCC(C)C)c2C(=O)NCCC(C)C)c1 | 61 | 11 | 12 | -5 | 9 | -8 | /
CCNC(=S)N1CCN(C(=O)C(Cc2ccccc2)NC(C)=O)CC1 (stereo not drawn) | -9 | 10 | 3 | -7 | -9 | 13 | /
COc1ccc(-n2nnnc2-c2ccccc2)cc1 | / | 53* | 19 | -13 | 44 | -77 | 58*
Cc1nc2cc(-c3cccc(F)c3)nn2c(C)c1CCC(=O)NC(C)c1ccc2c(c1)OCCO2 (stereo not drawn) | -10 | -3 | 29 | 14 | 22 | 19 | /
COc1cccc2c1C(=O)C=C(C)C2=O | 22 | 20 | -18 | 17 | 21 | -24 | /
COc1cccc(NC(=O)COC(=O)C2CCCCC2)c1 | -19 | -195 | / | -17 | -10 | 7 | 16
